Assay [1] can be described thus: AP1 Signaling Pathway (AID 357).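 Note: ME-180 reporter cells stimulated with EGF at its EC50 level; % is set by controls: 0 for no effect and ±100 for the full control effect.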 The conditions noted are these: ME-180 AP-1-bla reporter, EGF-induced, beta-lactamase ratio, 5 h; at 7.69 µM (top of the series) unless noted. An outline of the steps:
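Beta-lactamase reporter under AP-1 response element, ME-180 background. Stimulus: EC50 EGF. Compound exposure 5 h, 37 °C. Detection: CCF4, 2.5 h RT, 460/530 nm. Values: AC50 from titration.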

Assay [2] has as its target Cytochrome P450 1A2 (Homo sapiens) (UniProt P05177). The assay can be described thus: p450-cyp1a2 (AID 410; calls by dose curve; note: potency is the fitted concentration of half-maximal effect). An outline of the steps:
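Luminescent demethylation readout: Luciferin-ME (100uM, equal to Km) turned over by 20nM CYP1A2 for 60 min at room temperature after NADPH regeneration addition, following 10 min compound preincubation. Normalization used 57 uM furafylline as full inhibition.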

The nature of assay [3]: NFAT Signaling Pathway (AID 444).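 Note: carbachol stimulus at about its EC50 of 1 µM final; % is set by controls: 0 for no effect and ±100 for the full control effect.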 The conditions noted are these: Jurkat NFAT-bla M1, carbachol, beta-lactamase ratio, 5 h; at 7.69 µM (top of the series) unless noted. An outline of the steps: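 Jurkat cells carrying an NFAT-driven β-lactamase reporter and co-transfected muscarinic M1 receptor were treated with compound plus carbachol (1 uM final, an EC50 level) for 5 h at 37 °C. CCF4 loading followed for 1 h at RT; 460/530 nm ratio gave %activity.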

The nature of assay [4]: Stat Signaling Pathway (AID 446).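 Note: ME-180 cervical cancer cells given 40 pM IL-6 alongside compound; SIE-controlled beta-lactamase reporter measured as 460/530 nm FRET emission ratio; % is set by controls: 0 for no effect and ±100 for the full control effect.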 The conditions noted are these: ME-180 (cervical carcinoma) SIE beta-lactamase reporter, IL-6 stimulated, 5 h; at 7.69 µM (top of the series) unless noted. An outline of the steps:
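Normalization used AC90 stimulation (300 pM IL-6) and AC90 inhibition (125 nM pan-JAK inhibitor at 40 pM IL-6). The underlying signal is SIE-driven beta-lactamase in ME-180 cells after 5 h IL-6 exposure with compound.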

Assay [5] concerns the target Glucocorticoid receptor (Homo sapiens) (UniProt P04150). Description: GR-EFC Redistribution (AID 451; calls by dose curve; note: potency is the fitted concentration of half-maximal effect). The conditions noted are these: CHO-K1 GR-EFC translocation, beta-gal luminescence, 2 h. An outline of the steps: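 CHO-K1 cells stably expressing nuclear-localized β-gal enzyme acceptor and GR fused C-terminally to the enzyme donor fragment; ligand-driven nuclear translocation restores β-gal by complementation. Compounds titrated up to 46 uM final, 2 h at 37 °C; luminescence read.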

Assay [6] addresses Mitogen-activated protein kinase 10 (Mus musculus) (UniProt Q61831). Description: JNK3 AlphaScreen Assay (AID 530).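 Note: kinase came from lysate of stimulated human HepG2 cells; signal reports phosphorylation of biotinylated GST-cJun 1-79 at Ser73 with 10 µM ATP; % is set by controls: 0 for no effect and ±100 for the full control effect.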 An outline of the steps: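 Phosphorylation of biotinylated GST-cJun(1-79) at Ser73 is measured by AlphaScreen proximity luminescence. Enzyme is JNK3 in HepG2 lysates activated with interleukin-1beta and tumor necrosis factor alpha; ATP is 10 uM final.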
A general note: Bead proximity is the source of the signal in Alpha formats.

Assay [7] has as its target 3',5'-cyclic-AMP phosphodiesterase 4B (Homo sapiens) (UniProt Q07343). Description: qHTS Assay for Inhibitors of PDE-IV (AID 607; active = well fitted activation curve with a large enough effect in the main read-out, with a control signal flat, not every such curve was filed as active; note: % of control where 0% means no effect). An outline of the steps: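 HEK293 ACTOne cells with CNG channel (1000/well), endogenous PDE4; membrane potential dye, compounds up to 22.9 uM final. Fluorescence Ex 535/Em 590; RO 20-1724 (100 uM final) as reference.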
In general terms: qHTS replaces the single test concentration by a dilution series.

Assay [8] is described as follows: qHTS Assay for Lipid Storage Modulators (AID 1519; calls by dose curve). The following applies: Drosophila S3 cells, BODIPY lipid droplet/cell ratio, laser cytometry, cells loaded with oleic acid; for activity change, negative = inhibition: at 57.5 µM (top of the series). An outline of the steps:
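Cells seeded at 5,000 per well were treated with compounds over a concentration series and loaded with oleic acid (400 uM, as added). Lipid droplet fluorescence (488 nm excitation, 500-530 nm channel) was read by laser-scanning cytometry and normalized to 20 uM Triacsin C.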

Assay [9] in a line: Primary qHTS for small molecule stabilizers of the endoplasmic reticulum resident proteome: Secreted ER Calcium Modulated Protein (SERCaMP) assay (AID 1508630; active = well fitted curve in the direction sought with a large enough effect; an effect the other way counts as inactive or inconclusive; note: % is set by controls: 0 for no effect and ±100 for the full control effect). An outline of the steps: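 The SH-SY5Y reporter protocol was run at 3 concentrations up to 38.3 uM (primary) or 11 concentrations (follow-up): 16 h compound, 100 nM thapsigargin for 4 h, then extracellular luciferase luminescence.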

The target of assay [10] is Lysosomal acid glucosylceramidase (Homo sapiens) (UniProt P04062). The assay can be described thus: Glucocerebrosidase-p2 (AID 348; in the data active = potency below about 10 µM; note: potency is the fitted concentration of half-maximal effect). The conditions noted are these: purified GBA, blue fluorogenic substrate, 40 min. An outline of the steps:
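Normal human glucocerebrosidase (0.2 nM) with blue fluorogenic substrate (80 uM final) in citrate/phosphate pH 5.9 with 10mM sodium taurocholate, 0.01% tween-20; 40 min RT, NaOH/glycine stop; fluorescence Ex 365/Em 440; AC50 from a titration from 0.6 nM upwards.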

The target of assay [11] is Cytochrome P450 3A4 (Homo sapiens) (UniProt P08684). Description: qHTS Assay for Activators of Cytochrome P450 3A4 (AID 885; active = well fitted curve in the direction sought with a large enough effect; an effect the other way counts as inactive or inconclusive; note: nearly all actives have a fitted effect of over 65% in size). An outline of the steps: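 Human CYP3A4 dealkylates Luciferin-PPXE to luciferin, which luciferase detection converts to light. Substrate was at its KM (25uM), buffer 200mM KPO4, reaction 60 min at RT.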
Assay [12] concerns the target Cytochrome P450 2D6 (Homo sapiens) (UniProt P10635). The assay can be described thus: qHTS Assay for Inhibitors and Substrates of Cytochrome P450 2D6 (AID 891; active = well fitted curve in the direction sought with a large enough effect; an effect the other way counts as inactive or inconclusive;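 note: luciferin methyl ether substrate demethylated by CYP2D6 with NADPH regeneration; % is set by controls: 0 for no effect and ±100 for the full control effect; nearly all actives have a fitted effect of over 60% in size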). An outline of the steps:
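Luminescent read-out of luciferin formed by 5 nM human CYP2D6 demethylating 30 uM Luciferin-ME EGE (Km level) over 60 min at room temperature after NADPH regeneration addition. Data normalized to full inhibition by 1.43 uM quinidine.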

Assay [13] deals with Cytochrome P450 2C19 (Homo sapiens) (UniProt P33261). Description: qHTS Assay for Inhibitors and Substrates of Cytochrome P450 2C19 (AID 899; active = well fitted curve in the direction sought with a large enough effect; an effect the other way counts as inactive or inconclusive; note: % is set by controls: 0 for no effect and ±100 for the full control effect; nearly all actives have a fitted effect of over 60% in size). An outline of the steps: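 In 50mM KPO4, the reaction held 5nM enzyme and KM-level (10uM) Luciferin-H EGE; it ran 60 min at 37C after NADPH regeneration and a 10 min compound preincubation. Luminescence values were scaled to 57uM ketoconazole as complete inhibition.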

For assay [14], the target named is Glucocorticoid receptor (Homo sapiens) (UniProt P04150). The assay can be described thus: GR-GFP Redistribution (AID 450;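 active = compounds whose dose series gives a full or clear partial fitted curve of increased nuclear translocation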; note: potency is the fitted concentration of half-maximal effect). The conditions noted are these: U2OS GR-GFP nuclear translocation, laser cytometry, 2 h.
For assay [15], the target named is Dual specificity protein kinase CLK4 (Homo sapiens) (UniProt Q9HAZ1). The assay can be described thus: qHTS Assay for Inhibitors of CDC-like Kinase 4 (Kinase-Glo Assay) (AID 1770; active = well fitted curve in the direction sought with a large enough effect; an effect the other way counts as inactive or inconclusive; note: % is set by controls: 0 for no effect and ±100 for the full control effect; nearly all actives have a fitted effect of over 65% in size). An outline of the steps: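 Luminescent ATP-depletion read-out (Kinase-Glo) after 4.5 h room-temperature reaction of Clk4 (25 nM final) with RS peptide (100 uM) and ATP (1 uM), pH 7.5 Tris buffer with MgCl2 and DTT.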

Assay [16] has the same target. Description: qHTS Assay for Inhibitors of CDC-like Kinase 4 (ADP-Glo Assay) (AID 1771; active = well fitted curve in the direction sought with a large enough effect; an effect the other way counts as inactive or inconclusive; note: % is set by controls: 0 for no effect and ±100 for the full control effect; nearly all actives have a fitted effect of over 70% in size). An outline of the steps: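 ADP production was read by ADP-Glo luminescence after residual ATP depletion, following 1 h room-temperature reaction of 25 nM Clk4, 1 uM ATP and 100 uM RS peptide with MgCl2, EGTA, DTT and Triton X-100.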
The target is the same in assay [17]. The assay can be described thus: qHTS Assay for Inhibitors of CDC-like Kinase 4 (ADP-FP Assay) (AID 1795; active = well fitted curve in the direction sought with a large enough effect; an effect the other way counts as inactive or inconclusive;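 note: recombinant human CLK4 phosphorylating RS repeat peptide at 1 µM ATP; % is set by controls: 0 for no effect and ±100 for the full control effect; nearly all actives have a fitted effect of over 60% in size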). An outline of the steps: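 Kinase activity was measured as ADP production using Transcreener orange tracer (4 nM) and ADP antibody (1 ug/mL) fluorescence polarization, with ADP calculated from a calibration curve. The 1 h reaction contained 6.25 nM Clk4, 1 uM ATP and 100 uM RS peptide at pH 7.5 with Mg2+.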

The target in assay [18] is Ubiquitin carboxyl-terminal hydrolase 1 (Homo sapiens) (UniProt O94782). Description: Inhibitors of USP1/UAF1: Pilot qHTS (AID 504865; active = well fitted curve in the direction sought with a large enough effect; an effect the other way counts as inactive or inconclusive;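 note: rhodamine fluorescence freed from ubiquitin-rhodamine substrate followed over time; top concentration of the series differs between compounds; % is set by controls: 0 for no effect and ±100 for the full control effect; nearly all actives have a fitted effect of over 35% in size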). An outline of the steps: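 Deubiquitinase activity followed as kinetic rhodamine fluorescence release from 150 nM Ub-Rho. 1 nM USP1/UAF1 with compound, after 15 min room-temperature preincubation, in HEPES pH 7.8 buffer containing TCEP, EDTA, BSA and Tween-20.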

Where [19] appears, read: measured here: cell count channel max response.
The mark [20] stands for this setting: measured here: lipid channel max response.

Results filed as inconclusive are left out. Activity calls are given as the source filed them. Unless noted, calls come from the whole dose curve; as a rule, active = well fitted curve in either direction with a large enough effect (not every such curve was filed as active); inconclusive = small, poorly fitted or top-dose-only effect, or another doubt; inactive = flat fitted curve, though single readings scatter.

Sequence of 3',5'-cyclic-AMP phosphodiesterase 4B (Homo sapiens) (Q07343 whole entry, looked up): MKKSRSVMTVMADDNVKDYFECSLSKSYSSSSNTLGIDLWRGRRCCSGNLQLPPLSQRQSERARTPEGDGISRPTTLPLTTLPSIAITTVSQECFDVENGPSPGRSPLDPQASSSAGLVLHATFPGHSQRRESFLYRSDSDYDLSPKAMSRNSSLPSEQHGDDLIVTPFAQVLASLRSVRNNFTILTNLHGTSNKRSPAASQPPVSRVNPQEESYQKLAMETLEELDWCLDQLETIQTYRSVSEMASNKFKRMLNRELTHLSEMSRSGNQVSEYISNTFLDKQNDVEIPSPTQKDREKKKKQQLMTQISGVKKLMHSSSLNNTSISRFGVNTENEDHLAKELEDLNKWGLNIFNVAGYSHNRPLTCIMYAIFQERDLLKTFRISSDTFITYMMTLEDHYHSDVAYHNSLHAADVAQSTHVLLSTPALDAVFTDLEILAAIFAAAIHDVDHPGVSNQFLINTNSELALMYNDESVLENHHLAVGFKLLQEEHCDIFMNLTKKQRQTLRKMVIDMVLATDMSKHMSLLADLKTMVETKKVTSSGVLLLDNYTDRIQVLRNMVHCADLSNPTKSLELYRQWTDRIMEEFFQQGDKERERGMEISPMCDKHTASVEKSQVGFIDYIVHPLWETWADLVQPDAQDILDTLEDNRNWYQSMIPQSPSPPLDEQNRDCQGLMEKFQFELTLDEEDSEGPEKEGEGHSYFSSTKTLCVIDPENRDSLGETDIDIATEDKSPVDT
Sequence of Cytochrome P450 1A2 (Homo sapiens) (P05177 whole entry, looked up): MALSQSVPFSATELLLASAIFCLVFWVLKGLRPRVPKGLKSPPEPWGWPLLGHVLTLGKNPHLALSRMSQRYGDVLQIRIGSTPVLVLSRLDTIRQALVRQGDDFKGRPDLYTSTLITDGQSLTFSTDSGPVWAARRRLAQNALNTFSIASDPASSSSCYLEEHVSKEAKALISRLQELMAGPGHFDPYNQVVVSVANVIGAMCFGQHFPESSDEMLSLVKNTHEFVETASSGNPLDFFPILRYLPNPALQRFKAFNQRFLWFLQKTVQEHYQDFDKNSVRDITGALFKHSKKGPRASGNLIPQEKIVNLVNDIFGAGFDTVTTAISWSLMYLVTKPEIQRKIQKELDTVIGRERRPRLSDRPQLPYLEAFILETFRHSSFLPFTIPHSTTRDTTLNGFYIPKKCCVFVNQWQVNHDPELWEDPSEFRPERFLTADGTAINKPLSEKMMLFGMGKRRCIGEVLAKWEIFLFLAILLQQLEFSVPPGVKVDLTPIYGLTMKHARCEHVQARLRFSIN
Sequence of Lysosomal acid glucosylceramidase (Homo sapiens) (P04062 whole entry, looked up): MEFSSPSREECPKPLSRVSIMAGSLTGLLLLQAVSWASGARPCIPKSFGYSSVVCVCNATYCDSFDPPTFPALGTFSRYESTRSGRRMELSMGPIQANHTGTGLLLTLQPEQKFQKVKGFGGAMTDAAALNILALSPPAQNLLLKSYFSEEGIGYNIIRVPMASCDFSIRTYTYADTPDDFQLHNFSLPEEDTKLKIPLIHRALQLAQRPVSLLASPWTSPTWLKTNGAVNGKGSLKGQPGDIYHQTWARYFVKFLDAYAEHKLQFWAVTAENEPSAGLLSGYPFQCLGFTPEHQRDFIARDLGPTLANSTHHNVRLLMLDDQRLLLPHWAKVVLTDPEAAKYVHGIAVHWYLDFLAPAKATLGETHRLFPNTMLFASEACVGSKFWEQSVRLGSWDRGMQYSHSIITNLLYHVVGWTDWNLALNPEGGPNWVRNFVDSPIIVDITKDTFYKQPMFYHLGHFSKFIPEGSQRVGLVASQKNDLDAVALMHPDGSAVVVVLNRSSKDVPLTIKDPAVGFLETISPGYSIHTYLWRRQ
Sequence of Dual specificity protein kinase CLK4 (Homo sapiens) (Q9HAZ1 whole entry, looked up): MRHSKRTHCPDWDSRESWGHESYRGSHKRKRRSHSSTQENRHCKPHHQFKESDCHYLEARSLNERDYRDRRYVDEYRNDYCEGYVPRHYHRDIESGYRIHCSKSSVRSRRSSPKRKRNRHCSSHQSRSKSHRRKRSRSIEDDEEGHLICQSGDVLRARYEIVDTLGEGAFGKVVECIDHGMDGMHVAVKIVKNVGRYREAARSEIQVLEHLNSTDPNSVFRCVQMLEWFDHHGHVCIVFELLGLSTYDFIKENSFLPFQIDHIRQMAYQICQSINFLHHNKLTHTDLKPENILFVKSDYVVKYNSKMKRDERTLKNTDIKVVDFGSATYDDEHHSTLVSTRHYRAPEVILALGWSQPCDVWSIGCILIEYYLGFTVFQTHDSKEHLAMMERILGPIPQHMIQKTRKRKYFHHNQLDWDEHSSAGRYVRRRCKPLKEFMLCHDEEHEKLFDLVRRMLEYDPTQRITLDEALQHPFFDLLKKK
Sequence of Glucocorticoid receptor (Homo sapiens) (P04150 whole entry, looked up, the tested form may be a part): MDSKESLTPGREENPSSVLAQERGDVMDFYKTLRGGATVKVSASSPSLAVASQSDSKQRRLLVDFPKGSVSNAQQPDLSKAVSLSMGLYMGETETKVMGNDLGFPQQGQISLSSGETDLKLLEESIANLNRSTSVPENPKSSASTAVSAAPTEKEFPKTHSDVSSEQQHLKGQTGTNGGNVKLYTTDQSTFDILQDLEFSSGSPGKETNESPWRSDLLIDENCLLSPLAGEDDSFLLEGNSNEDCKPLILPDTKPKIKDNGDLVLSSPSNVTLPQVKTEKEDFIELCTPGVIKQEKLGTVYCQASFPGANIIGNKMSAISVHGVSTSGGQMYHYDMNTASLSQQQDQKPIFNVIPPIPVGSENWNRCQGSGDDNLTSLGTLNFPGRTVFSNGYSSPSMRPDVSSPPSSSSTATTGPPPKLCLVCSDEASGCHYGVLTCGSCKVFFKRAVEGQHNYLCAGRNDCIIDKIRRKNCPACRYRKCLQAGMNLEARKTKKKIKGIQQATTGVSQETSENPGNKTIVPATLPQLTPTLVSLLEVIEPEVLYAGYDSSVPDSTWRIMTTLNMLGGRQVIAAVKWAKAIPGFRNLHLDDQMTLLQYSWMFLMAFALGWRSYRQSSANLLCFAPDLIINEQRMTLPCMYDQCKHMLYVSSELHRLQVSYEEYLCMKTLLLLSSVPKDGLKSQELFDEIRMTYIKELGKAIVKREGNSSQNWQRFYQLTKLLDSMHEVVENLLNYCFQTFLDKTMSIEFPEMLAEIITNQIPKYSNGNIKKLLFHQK
Sequence of Cytochrome P450 3A4 (Homo sapiens) (P08684 whole entry, looked up): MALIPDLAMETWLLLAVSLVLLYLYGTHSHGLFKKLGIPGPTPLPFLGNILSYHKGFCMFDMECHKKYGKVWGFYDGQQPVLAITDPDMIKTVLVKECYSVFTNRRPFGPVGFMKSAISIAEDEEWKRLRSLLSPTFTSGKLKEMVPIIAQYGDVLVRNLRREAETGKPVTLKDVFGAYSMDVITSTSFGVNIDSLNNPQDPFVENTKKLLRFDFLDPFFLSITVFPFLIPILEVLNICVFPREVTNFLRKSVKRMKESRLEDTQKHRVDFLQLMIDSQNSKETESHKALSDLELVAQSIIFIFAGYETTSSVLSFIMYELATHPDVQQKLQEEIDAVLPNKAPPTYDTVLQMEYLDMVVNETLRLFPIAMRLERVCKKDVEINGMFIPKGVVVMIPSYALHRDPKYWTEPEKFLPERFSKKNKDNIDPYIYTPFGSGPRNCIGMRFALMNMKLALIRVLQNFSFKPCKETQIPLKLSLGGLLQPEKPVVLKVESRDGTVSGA
Sequence of Ubiquitin carboxyl-terminal hydrolase 1 (Homo sapiens) (O94782 whole entry, looked up): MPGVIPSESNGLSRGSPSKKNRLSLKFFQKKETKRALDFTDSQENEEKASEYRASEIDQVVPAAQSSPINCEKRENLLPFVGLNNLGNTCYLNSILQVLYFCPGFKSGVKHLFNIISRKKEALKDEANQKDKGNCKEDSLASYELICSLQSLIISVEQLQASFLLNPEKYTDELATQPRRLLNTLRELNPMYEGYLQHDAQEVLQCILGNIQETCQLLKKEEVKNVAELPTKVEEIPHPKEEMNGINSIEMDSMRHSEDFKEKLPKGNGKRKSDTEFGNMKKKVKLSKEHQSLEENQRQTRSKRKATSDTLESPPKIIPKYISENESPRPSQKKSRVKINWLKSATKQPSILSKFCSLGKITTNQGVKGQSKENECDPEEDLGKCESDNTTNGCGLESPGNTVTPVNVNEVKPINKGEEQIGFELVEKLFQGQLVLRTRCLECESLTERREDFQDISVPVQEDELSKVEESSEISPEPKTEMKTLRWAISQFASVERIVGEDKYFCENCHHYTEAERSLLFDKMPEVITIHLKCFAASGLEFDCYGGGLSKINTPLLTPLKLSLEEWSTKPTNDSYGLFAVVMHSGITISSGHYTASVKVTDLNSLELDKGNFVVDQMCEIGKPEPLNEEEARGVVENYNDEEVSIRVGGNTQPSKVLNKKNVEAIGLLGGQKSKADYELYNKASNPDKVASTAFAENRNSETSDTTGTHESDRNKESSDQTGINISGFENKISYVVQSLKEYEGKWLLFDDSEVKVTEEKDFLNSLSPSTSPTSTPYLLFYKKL
Sequence of Cytochrome P450 2C19 (Homo sapiens) (P33261 whole entry, looked up): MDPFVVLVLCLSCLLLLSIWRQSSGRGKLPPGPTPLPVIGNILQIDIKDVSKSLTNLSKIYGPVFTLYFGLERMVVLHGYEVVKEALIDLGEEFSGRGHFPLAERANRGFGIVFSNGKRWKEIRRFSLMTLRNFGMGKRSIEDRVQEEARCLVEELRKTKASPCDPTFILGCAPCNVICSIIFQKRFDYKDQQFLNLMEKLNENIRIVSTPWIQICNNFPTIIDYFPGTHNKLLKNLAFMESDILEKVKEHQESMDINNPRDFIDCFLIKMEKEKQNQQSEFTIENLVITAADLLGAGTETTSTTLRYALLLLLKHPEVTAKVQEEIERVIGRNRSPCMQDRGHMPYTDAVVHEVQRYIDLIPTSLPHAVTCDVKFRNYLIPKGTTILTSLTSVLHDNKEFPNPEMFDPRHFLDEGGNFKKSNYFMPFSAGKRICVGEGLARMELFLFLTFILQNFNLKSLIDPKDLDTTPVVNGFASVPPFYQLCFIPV

Regarding `CC(=O)N1CCC[C@@]2(CCN(c3ncccn3)C2)C1`, the activity change, negative = inhibition in [1] is 2.25% (inactive); in assay [3], 13.2% (inactive); in assay [8] it was 2.8% (inactive). Also, the Potency result in assay [2], in assay [7] and in [9] was “inactive” each time. In addition, in assay [4], the activity, negative = inhibition was -10.4% (inactive). In addition, the Potency in assay [5] is > 46 µM (inactive). Moreover, the molecule was classed as inactive in [6]. Further, the max response amounted to 18.6% in assay [8] (setting [19]) and 25.4% in assay [8] (setting [20]).
Consider `Cc1noc(C)c1C(=O)N1CCC2(CC1)CN(C(=O)Nc1cccc(F)c1)C2`, for which the activity change, negative = inhibition is 6.42% (inactive) in [1], 19.9% (inactive) in assay [3] and 1.43% (inactive) in [8]. Besides, the Potency result in [2], in assay [7] and in assay [9] was “inactive” throughout. The activity, negative = inhibition in [4] was 0.457% (inactive). Further, the Potency in assay [5] was > 46 µM (inactive). Moreover, the result in assay [6] was inactive. Moreover, the max response in assay [8] (setting [19]) is -7.63%; in assay [8] (setting [20]), -0.901%.
For `CC(C)NC(=O)N1CCCC2(CCN(C(=O)c3cccc(F)c3)CC2)C1`, the Potency in assay [10] is > 11.4 µM (inactive); in assay [5], > 46 µM (inactive). Besides, the activity change, negative = inhibition in assay [1] was -13.6% (inactive); in assay [3] it was -16.5% (inactive). The Potency entry in [2], in assay [7], in assay [11], in assay [12], in assay [13] and in assay [9] was “inactive” each time. Besides, in [4], the activity, negative = inhibition is -2.81% (inactive). In addition, the molecule was classed as inactive in assay [6].
On to `CC(C)NC(=O)N1CCC2(CC1)CCN(S(C)(=O)=O)CC2`, for which the Potency in assay [10] was > 11.4 µM (inactive); in assay [5] it was > 46 µM (inactive). The activity change, negative = inhibition was -12.4% (inactive) in assay [1] and 6.9% (inactive) in assay [3]. In addition, the Potency result in assay [2], in assay [7] and in [9] was “inactive” each time. In addition, the activity, negative = inhibition in [4] was 4.06% (inactive). Further, the call in assay [6] was inactive.
For `COc1ccc(C(=O)N2CCC3(CC2)CN(C(=O)Nc2cccc(C#N)c2)C3)cc1`, the activity change, negative = inhibition in [1] is -3.72% (inactive); in [3], 16.2% (inactive); in [8], 6.5% (inactive). In addition, the Potency entry in [2], in assay [7], in assay [11] and in assay [9] was “inactive” each time. In addition, in assay [5], the Potency is > 46 µM (inactive). For the same molecule, the result in assay [6] was inactive. Further, the max response in assay [8] (setting [19]) turned out to be 13.9%; in assay [8] (setting [20]) it was 18.3%.
In the case of `COCC(=O)N1CCC2(CC1)CCN(C(=O)Nc1cccc(F)c1)CC2`, the Potency result in assay [2], in assay [7] and in assay [9] was “inactive” each time. Besides, the activity change, negative = inhibition is 3.94% (inactive) in assay [3] and 0.649% (inactive) in assay [8]. The activity, negative = inhibition in assay [4] was -5.26% (inactive). Besides, the Potency in assay [5] was > 46 µM (inactive). Besides, in assay [6], the molecule was classed as inactive. Further, the max response in assay [8] (setting [19]) is 10.1%; in [8] (setting [20]), 10.7%.
Turning to `O=c1c(-c2ccc(F)cc2)nc2cnc(N3CCOCC3)nc2n1Cc1cccs1`, the Potency is > 11.4 µM (inactive) in assay [10], 12.6 µM (active) in assay [2], > 9.22 µM (inactive) in assay [14] and > 46 µM (inactive) in [5]. For the same molecule, the activity change, negative = inhibition in assay [1] is 14.2% (inactive); in assay [3], 13.3% (inactive); in assay [8] it was -1.08% (inactive). For the same molecule, in assay [4], the activity, negative = inhibition is 18.2% (inactive). Moreover, the call in assay [6] was inactive. Besides, the Potency result in [7], in [11], in assay [15], in [16], in [17] and in assay [18] was “inactive” in each case. For the same molecule, the max response came out at 9.38% in assay [8] (setting [19]) and 7.2% in [8] (setting [20]).

Values taken from PubChem BioAssay (NCATS).
